Source: PubChem BioAssay AID577 (University of Pittsburgh Molecular Library Screening Center, 2007)
Screen size: about 65,000 compounds; about 120 (0.18%) were called active. The entries come from a sample that favours actives as a whole. Unmarked numbers belong to inactive results. No stated cut-off is given here; in the data, active means z-score below about -3; inactive means the rest.

molecular target: Genome polyprotein (West Nile virus) (UniProt P06935); test: West Nile NS2B-NS3 proteinase blockers – biochemical, fluorogenic substrate, primary screen (AID 577); details: WNV NS2B-NS3 protease, fluorogenic substrate Ex360/Em465; stronger effect = lower value
Sequence (P06935 1371-1501 limits assumed): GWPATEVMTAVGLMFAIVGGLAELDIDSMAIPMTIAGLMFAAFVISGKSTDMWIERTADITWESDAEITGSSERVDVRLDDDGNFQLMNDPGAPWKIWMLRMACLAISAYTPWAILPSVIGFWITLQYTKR
Sequence (P06935 1502-1679 limits assumed): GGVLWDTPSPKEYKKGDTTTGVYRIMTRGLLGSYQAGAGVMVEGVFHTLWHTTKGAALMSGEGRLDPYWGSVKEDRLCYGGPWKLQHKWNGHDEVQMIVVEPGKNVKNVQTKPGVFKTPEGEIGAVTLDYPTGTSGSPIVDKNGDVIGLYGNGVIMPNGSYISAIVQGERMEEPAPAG

Structure (SMILES) | z-score
CCCCN=C(N)/C(C(=O)OCC)=C(\O)c1ccc(OC)cc1 | 0.82
O=C(CC1(O)C(=O)N(CN2CCOCC2)c2ccccc21)c1ccccc1 (stereo not drawn) | 2.57
Cc1noc(C)c1COC(=O)Cn1c(C)nc2ccccc21 | -1.33
CNC(=O)n1ccc(C(=O)N2CCCCC2)n1 | 1.25
CC1Cc2ccccc2N1C(=O)CSc1nc2ccccc2o1 (stereo not drawn) | -0.42
O=C(NCc1ccco1)C1CCCN(S(=O)(=O)c2cnc[nH]2)C1 (stereo not drawn) | 0.15
CC(NC(=O)c1ccc(Cl)cc1)C(=O)N1CCCCC1 (stereo not drawn) | -0.48
CC(=O)N1CC2(C)CN(C(C)=O)CC(C)(C1)C2=O | -0.17
Cn1c(NC(=O)c2ccco2)c(-c2ccccc2Cl)c(=O)c2ccccc21 | -0.04
CCOC(=O)N1CCC(NC(=O)C(C)n2c3ccccc3c3cnn(C)c(=O)c32)CC1 (stereo not drawn) | -0.72
O=C(c1ccco1)N(Cc1nc2ccccc2c(=O)[nH]1)C1CCCC1 | -1.19
O=C(Cc1c(F)cccc1Cl)N1CCN(C(=O)c2ccco2)CC1 | 0.71
CCn1cc(C(=O)NCc2ccc(OC)cc2OC)c(=O)c2ccc(C)nc21 | 0.31
O=C(CC1N=C2c3ccccc3N=C(SCc3ccccc3Cl)N2C1=O)NCc1ccco1 (stereo not drawn) | 1.46
CCOC1CCCCC1NS(=O)(=O)c1ccc(Cl)cc1 (stereo not drawn) | -0.25
COC(=O)c1oc2ccc(Br)cc2c1NC(C)=O | 0.25
CCOc1ccccc1NC(=O)CCc1ccc(C)o1 | -0.55
CCOc1ccccc1Nc1nnc(SCC(=O)Nc2cc(C)on2)s1 | -1.46
CCn1c(SCCC(C)C)nnc1-c1c[nH]c2ccccc12 | -0.65
O=S(=O)(CCc1nc2ccccc2o1)c1ccc(Cl)cc1 | 0.84
Cc1cc2nc(-c3ccc(NC(=O)c4cccnc4)cc3)oc2cc1C | -0.13
Cn1c(=O)cc(OCCCC(=O)N2CCN(Cc3ccc4c(c3)OCO4)CC2)c2ccccc21 | -0.06
Cc1cccc2nc(CNc3ccc(F)cc3)cn12 | -0.49
COc1ccc(OC)c(S(=O)(=O)Nc2ccccc2F)c1 | 0.89
O=C1Nc2ccccc2C12Nc1ccccc1S2 (stereo not drawn) | -0.84

Structure (SMILES) | z-score
O=C(O)Cc1ccc(NC(=O)C2CCCCC2C(=O)O)cc1 (stereo not drawn) | 0.69
CC1CCN(c2nc3c(c(=O)[nH]c(=O)n3C)n2CCCc2ccccc2)CC1 | -0.61
O=C(CNC(=O)c1ccc(Cl)cc1Cl)NCC(=O)Nc1ccccc1N1CCOCC1 | -1.5
COCCCN(C(=O)Cn1ncc2c(=O)oc3ccc(C)cc3c21)C(C)c1ccncc1 (stereo not drawn) | -0.67
Cn1c(=O)[nH]c(=O)c2c1nc(N1CCN(CCO)CC1)n2CCSc1nc2ccccc2s1 | 0.89
C=CCOc1ccc(/C=N/n2cncn2)cc1OC | 1.7
CCOC(=O)C1=C(CNC2CCCCC2)NC(=O)NC1c1cc(C)ccc1C (stereo not drawn) | -0.35
c1ccc(-c2nnc3n2NC(c2ccc4c(c2)OCO4)S3)cc1 (stereo not drawn) | -0.39
Cc1ccccc1N1CC(c2nc3ccccc3[nH]2)CC1=O (stereo not drawn) | 1.22
O=C(c1cccc(S(=O)(=O)N2CCOCC2)c1)N1CCOCC1 | -0.56
COc1ccc2oc(C)c(NC(C)=O)c2c1 | -0.59
O=C(Nc1ccon1)c1sc2ccccc2c1Cl | 1.15
CCCS(=O)(=O)N1CCCC(C(=O)N2CCN(c3ccccc3)CC2)C1 (stereo not drawn) | 0.81
O=C(Cn1c(-c2ccccn2)nc2ccccc21)NCCN1CCOCC1 | 0.41
Cc1cc(N2C(=O)C(=O)/C(=C(/O)c3ccc(Cl)cc3)C2c2cccc(Br)c2)no1 (stereo not drawn) | 0.05
C=CCn1c(COc2cccc3cccnc23)nnc1SCC(=O)OC | -1.04
O=C(CN1C(=O)COc2ccccc21)Nc1ccc(F)cc1 | 1.4
CC1Cc2ccccc2N1C(=O)CSc1nnc(-c2ccc(S(=O)(=O)N3CCCCC3)cc2)o1 (stereo not drawn) | 0.94
CCOC(=O)C1CCCN(C(=O)Cn2ncc3c(=O)oc4ccc(C)cc4c32)C1 (stereo not drawn) | -0.8
O=c1[nH][nH]c(=O)c2cc(N3CCCC3)ccc12 | 0.92
O=C(Nc1ccccc1N1CCCCC1)c1cccc(F)c1 | 0.74
CC(=O)N(Cc1cccs1)C1CCOC(C)(C)C1 (stereo not drawn) | 0.1
CC(C)Cn1c(CN(Cc2ccccc2)Cc2ccccc2)nc2c1c(=O)n(C)c(=O)n2C | 0.14
Cc1cccc(N2CC(C)Cn3c2nc2c3c(=O)n(CC(=O)OCc3ccccc3)c(=O)n2C)c1 (stereo not drawn) | -0.58
COc1ccc(-n2c(SCC(=O)Nc3ccc4c(c3)OCO4)nnc2C(C)N2CCCCC2)cc1 (stereo not drawn) | -0.67

Structure (SMILES) | z-score
CC(=O)N1CSCC1C(=O)O (stereo not drawn) | -5.15 (active)
COc1ccccc1N=C1SC(C)CN1C(=O)C1CCC1 (stereo not drawn) | -0.3
Cc1cc(N2CCCC2=O)cc(C)c1S(N)(=O)=O | 0.56
COc1ccccc1CNC(=O)CCn1c(=O)sc2ccccc21 | 0.34
COCc1cc(C)nc(SCC(=O)Nc2cccc(C)c2)c1C#N | 1.36
CN1CCN(C(=O)c2ccc(NS(=O)(=O)c3ccccc3)cc2)CC1 | 0.73
CCOC(=O)N1CCN(CC(=O)c2ccc3c(c2)CCN3)CC1 | -0.8
Cc1ccc(S(=O)(=O)n2nc(OC(=O)C(C)(C)C)cc2N)cc1 | 0.18
CCOC(=O)N1CCC(NC(=O)c2ccc3nc(N4CCOCC4)sc3c2)CC1 | -0.98
Nc1cc(OC(=O)c2ccccc2Br)nn1S(=O)(=O)c1ccccc1 | -6.2 (active)
Cc1noc(C)c1S(=O)(=O)NCCc1ccc(S(N)(=O)=O)cc1 | -0.09
CCNC(=O)N1CCNC(=O)C1CC(=O)Nc1ccc(C(=O)OCC)cc1 (stereo not drawn) | -0.78
CCOc1ccccc1NC(=O)c1cc(S(=O)(=O)N2CCC3(CC2)OCCO3)ccc1F | -0.89
O=C(COc1ncnc2ccccc12)NC(=O)NCc1ccccc1 | 0.88
O=C1CSC(c2cccc(F)c2)N1c1ccccc1F (stereo not drawn) | -0.93
COc1ccc(S(=O)(=O)N2CCN(c3ncnc4c(-c5ccccc5)nsc34)CC2)cc1 | -0.64
COc1ccc(C)c2sc(=NC(=O)c3ccc(C#N)cc3)n(C)c12 | 0.36
Cn1c(=NC(=O)c2cnccn2)sc2ccccc21 | -1.53
COc1ccc2c(Cl)c(-c3nnco3)sc2c1 | -0.13
COc1ccc(-c2ccc(Nc3ccc(S(=O)(=O)N4CCCC4)cc3)nn2)cc1OC | -0.56
COc1ccc(C(=O)c2oc3ccc(Br)cc3c2NC(C)=O)cc1 | -3 (active)
Cc1cccc(-n2c(N)cc(=O)nc2SC(C)C(=O)NC2CCCCC2)c1 (stereo not drawn) | -0.09
CC(=O)N1CCN(C(=O)c2cccc(S(=O)(=O)Nc3ccc(C)cc3)c2)CC1 | -4.83 (active)
CCCn1c(=O)c2[nH]c(C3CCCC3)nc2n(CCC)c1=O | 0.05
c1ccc(-c2noc(-c3cccs3)n2)nc1 | -0.18

Structure (SMILES) | z-score
CCOC(=O)N1CCN(C(=O)CN(C2CCCCC2)S(C)(=O)=O)CC1 | -1.44
O=C(NCc1ccco1)c1ccc(CS(=O)(=O)Cc2ccc(F)cc2)o1 | -0.19
O=C(O)C1C2C=CC(C2)C1C(=O)N1CCN(CCO)CC1 (stereo not drawn) | 0.43
COCCN1Cc2cccc(C(=O)Nc3ccccc3OC)c2C1=O | -0.41
c1ccc(-c2cc(-c3nnc4sc(-c5ccccn5)nn34)[nH]n2)cc1 | -1.41
CC(C)OCCCNC(=O)C1CC(=O)N(C2CCCCCCC2)C1 (stereo not drawn) | -1.25
CC(=NCc1ccco1)C1=C(O)c2ccccc2C1=O | 0.81
O=C(Cn1cnc2c(nnn2-c2ccccc2)c1=O)N1CCC(Cc2ccccc2)CC1 | 2.2
CCOCC(=O)NCc1ccc2c(c1)cc(C)n2C | -0.69
O=C(Nc1ccccc1N1CCCCC1)c1ccc2nccnc2c1 | -0.92
COc1ccc(NC(=O)Nc2cccc3cccnc23)cc1 | -0.61
Cc1ccc2c(c1)NCC(C(=O)NC1CCC(C)CC1)O2 (stereo not drawn) | 0.12
Cc1ccc(CNC(=O)CCCNC(=O)c2ccc(Cl)cc2)n1C | 0.2
CCOC(=O)c1cnc(-n2nc(C)cc2C)nc1-n1nc(C)cc1C | 0.5
CCN(CC(=O)NC(C)C)C(=O)CCNC(=O)c1ccc(Cl)cc1 | -3.81 (active)
NS(=O)(=O)c1cc2c(cc1Cl)NC(C(Cl)Cl)NS2(=O)=O (stereo not drawn) | 1.86
Cc1c(C(=O)Nc2ccccc2Cl)oc2ccc(S(=O)(=O)N3CCC4(CC3)OCCO4)cc12 | -1.64
CCCCN(CC)C(=O)CN(C)S(=O)(=O)c1cccc2nsnc12 | 1.67
Cc1oc(CC(C)C)c(CN2CCCC2)c1C(=O)O | 0.09
Cc1ccc(NC(=O)C2CC(c3ccc(F)cc3)=NO2)cc1 (stereo not drawn) | -0.46
O=c1c2c(nc3n1CCCCC3)sc1c(O)cccc12 | -0.99
COC(=O)C1=C(C)NC2=C(C(=O)c3ccccc32)C1c1ccc(-c2ccc(C(=O)O)cc2)o1 (stereo not drawn) | 0.76
O=C(CCCN1C(=O)CSc2ncccc21)N1CCN(c2cccc(C(F)(F)F)c2)CC1 | 0.85
